Records with an inconclusive call do not appear. The source made the active and inactive calls. Calls follow the shape of the dose curve; as a rule, active = well fitted inhibition curve with a large enough effect; inconclusive = small, poorly fitted or top-dose-only effect; inactive = no such curve, though single readings can be large or run the other way. Where a SMILES comes first, the peptide text is derived from it. The star is where a group is joined. AFC = O=c1cc(C(F)(F)F)c2ccc(N*)cc2o1

Sequence of N-terminal Xaa-Pro-Lys N-methyltransferase 1 (Homo sapiens) (Q9BV86 whole entry, looked up): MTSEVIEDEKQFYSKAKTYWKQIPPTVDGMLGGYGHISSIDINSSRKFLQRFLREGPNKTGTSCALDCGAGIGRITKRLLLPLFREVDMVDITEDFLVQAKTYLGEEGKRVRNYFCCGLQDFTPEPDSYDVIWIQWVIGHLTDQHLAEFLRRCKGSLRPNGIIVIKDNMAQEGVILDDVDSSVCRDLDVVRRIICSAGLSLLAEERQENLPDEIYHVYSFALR

For the assay, the target named is N-terminal Xaa-Pro-Lys N-methyltransferase 1 (Homo sapiens) (UniProt Q9BV86). Kind of assay: Orthogonal qHTS for Inhibitors of N-terminal methyltransferase 1 (NTMT1): ThioGlo Assay. The conditions noted are these: NTMT1 SAHH-coupled ThioGlo fluorescence, 30 min; series mostly up to 84.5 µM. From the text:
Assay Submitter (PI): Rong Huang Ph.D. Purdue University, West Lafayette, IN 47907 The N-terminal methytransferase 1 is the first methyltransferase that methylates protein alpha-N-amines and plays an important role in regulating cell mitosis, chromatin interactions and DNA repair. It is observed to be over-expressed in various cancer patient tissues like malignant melanoma and colorectal cancer tissues. Knockdown of NTMT1 in cancer cells causes cell mitotic defects and enhances sensitivity to DNA damaging chemotherapeutics. […] These critical cellular processes in which NTMT1 is implicated, coupled with emerging links to cellular dysfunction, strengthen the inference that NTMT1 is a compelling novel anticancer target. Progress have been made in understanding the molecular properties of NTMT1 and the biological consequences of protein alpha-N-terminal methylation, but there are no specific small molecule probes available for NTMT1 to fully characterize its MTase activity. To address this unmet need, a panel of assay is created and established to enable quantitative high-throughput screening (qHTS) for novel, potent, and selective small molecule NTMT1 inhibitors. Two orthogonal qHTS that use different reagents (ThioGlo vs. MTaseGlo) are developed for primary robotic screening against the NCATS chemical library of more than 400,000 small molecules. Identified inhibitors are reacquired, validated, and further characterized. […] Early Translation Branch (ETB) National Center for Advancing Translational Sciences (NCATS) National Institute of Health (NIH)
Materials: NTMT1 enzyme, substrate SPKRIA, control peptide RCC1-6 is provided by the Huang laboratory. MTaseGlo Assay: PROTOCOL TABLE; SEQUENCE No. (e.g., 1, 2, 3, etc.); […] (e.g., Cells, Incubation, Reagent, etc.); VALUE; DESCRIPTION 1; Enzyme; 3 uL; Dispense enzyme mixture (final concentrations of 125 nM NTMT1) into Greiner 1536-well black / solid bottom assay plate (Greiner Bio One, Monroe, NC). 2; Compounds; 23 nL; Compounds (at various concentration) and 1uM final concentration of RCC1-6 (SPKRIA) control were transferred via a Kalypsys Pin Tool (Wako USA) equipped with a 1536-slotted pin array (Wako Automation, Richmond, VA). 3; Incubation; 1 min; Incubate at room temperature. 4; Substrate; 1 uL; Dispense 1 uL of substrate solution (100uM SAM, 10uM SAHH, 15uM ThioGlo3 final concentration) was added to the wells bringing the final assay volume to 4uL. The assay plate was covered with metal lids. 5; Detection; Fluorescence; Initial fluorescence readout (background signal) was detected using the ViewLux microplate imager with an excitation filter of 340 nm and 450 nm emission filter. 6; Incubation; 30 min; Assay plates were incubation at room temperature in the dark. 7; Detection; Fluorescence; Final fluorescence readout was detected using the ViewLux microplate imager with an excitation filter of 340 nm and 450 nm emission filter. The data was normalized to the background fluorescence.
In general terms: Quantitative high-throughput screening tests each substance at several concentrations.
With `C[N+]1(C)CCC(OC(=O)C(c2ccccc2)c2ccccc2)CC1`, the Potency is 2.74 µM (active).
`COc1cc2c(NC3CCN(CC4CCCCC4)CC3)nc(N3CCCN(C)CC3)nc2cc1OCCOCCN(C)C`: the Potency entry is “inactive”.
Regarding `O=C(Nc1ccccc1)c1ccc(Nc2nnc(-c3ccc(O)cc3)c3ccccc23)cc1`, the Potency is 27.8 µM (active).
With `CN=c1nc(-c2ccccc2)n(-c2ccccc2)s1`, the Potency was 5.55 µM (active).
For `CCN1CCCN(c2nc(NC3CCN(C(C)C)CC3)c3cc(OC)c(OCCCN4CCCCC4)cc3n2)CC1`, the Potency is 38.8 µM (active).
As for `CCOc1ccccc1N1CC(c2nc3ccccc3n2CCCCOc2cc(C)ccc2C)CC1=O` (stereo not given), the Potency entry is “inactive”.
To `COc1ccc(C2=Nn3c(nnc3-c3ccccc3F)SC2)cc1OC1CCCC1` belongs “inactive”; to `Fc1ccccc1CNCc1ccc(-c2ccnc3[nH]ccc23)cc1`, 49.4 µM (active); to `COc1cc2c(NC3CCN(C)CC3)nc(N3CCCN(C)CC3)nc2cc1OCCCN1CCCCC1`, 43.5 µM (active).
In the case of `COc1cc2nc(N3CCCC3)nc(NC3CC3)c2cc1OC`, the Potency result is “inactive”.
Regarding `C#Cc1cccc(Nc2ncnc3cc(OC)c(OCCCCCCC(=O)NO)cc23)c1`, the Potency is 22.1 µM (active).
Regarding `O=S(=O)(Cc1ccccc1)Nc1ccc(-c2ccc3c(cnn3-c3ccc(F)cc3)c2)c(C(F)(F)F)c1`, the Potency result was “inactive”.
As for `NCCOc1cc(C(=O)Nc2cc(OCCN)c3ccccc3n2)nc(C(=O)Nc2cc(OCCN)c3ccccc3n2)c1`, the Potency is 19.4 µM (active).
For `CC[C@@H](C)Nc1cc(C(=O)NC2CC3CC[C@@H](C2)N3c2ccc(C(=O)C3CC3)cn2)c(C)cc1C(N)=O` (stereo not given in full) the value was 35 µM (active); for `Cc1[nH]c(/C=C2\C(=O)Nc3cc(-c4ccccc4)ccc32)c(C)c1CCC(=O)O`, 9.87 µM (active).
Regarding `N.N.N.N.N.N.N.N.N.N.N.N.N.N.O.O.[Ru+4].[Ru+5].[Ru+5]`, the Potency was 34.5 µM (active).
On to `Cc1cccc(/C=C/c2ccccc2)n1`, for which the Potency entry is “inactive”.
With `CC(C)c1cc2c(c(O)c1O)[C@@]13CCCC(C)(C)[C@@H]1[C@H](OC3=O)C2=O`, the Potency is 9.67 µM (active).
As to `COc1cc2nc(N(C)C)nc(NC3CCN(C)CC3)c2cc1OC`, the Potency entry was “inactive”.
Consider `CCn1c(=O)c(-c2ccn[nH]2)cc2c(C)nc(N)nc21`, for which the Potency is 49.4 µM (active).
As to `O=C(/C=C/c1ccc(O)c(O)c1)OCCc1ccccc1`, the Potency was 17.3 µM (active).
To `COc1cccc(C2=Nn3c(nnc3-c3ccccc3C)SC2)c1` belongs 27.4 µM (active).
For `O=C(O)c1ccnc2cc(-c3nc4ccccc4n3CCN3CCCCC3)sc12` the value was 55.5 µM (active).
To `OCc1ccc(-c2ccc(-c3ccc(CO)s3)o2)s1` belongs 19.2 µM (active); to `O=C(NCCN1CCCC1)c1cc(-c2ccc(CN3CCOCC3)cc2)nc2ccc(F)cc12`, 24.1 µM (active); to `O=C(O)c1ccc(Cc2c(-c3cccc(-c4ccccc4)c3)[nH]n(-c3nc(C(=O)O)cs3)c2=O)cc1`, “inactive”.
In the case of `C[C@]12CC[C@@H]3c4ccc(O)c(O)c4CC[C@H]3[C@@H]1CCC2=O`, the Potency was 17.5 µM (active).
Take `COc1ccnc(NC(=S)N2CCN(c3cccc(Cl)c3Cl)CC2)c1`: the Potency was 3.88 µM (active).
With `CN(C)CCCC1(c2ccc(F)cc2)OCc2cc(C#N)ccc21` (stereo not given), the Potency entry was “inactive”.
`Cc1ccc(S(=O)(=O)Nc2cnccc2C(=O)Nc2nc(-c3cccc(C)c3)cs2)cc1`: the Potency result is “inactive”.
For `COc1ccc2nc(-c3cc(OC)c(OC)c(OC)c3)cc(C(=O)NCC(=O)Nc3ccc(C(C)=O)cc3)c2c1`, the Potency is 31.2 µM (active).
As for `CC(=O)N[C@@H](CC(C)C)C(=O)N[C@@H](CCC(=O)O)C(=O)N[C@@H](CCC(=O)O)C(=O)N[C@@H](CC(=O)O)C(=O)Nc1ccc2c(C(F)(F)F)cc(=O)oc2c1` (Ac-LEED-{AFC}), the Potency is 44.1 µM (active).
Consider `COc1cc2c(NC3CCN(C(C)C)CC3)nc(N3CCCCC3)nc2cc1OCCOCCN(C)C`, for which the Potency was 34.5 µM (active).
As for `COc1ccc(-c2cc3c(C)nc(N)nc3n(C3CCC(OCCO)CC3)c2=O)cn1` (stereo not given), the Potency is 13.9 µM (active).
Take `Cc1ccc(NC(=O)N2CCN(c3nc(N)nc4sc(-c5cccnc5)nc34)CC2)cc1`: the Potency was 24.8 µM (active).
As to `COc1cc2c(NC3CCN(C(C)C)CC3)nc(N3CCCCC3)nc2cc1OCCCN1CCCCC1`, the Potency entry is “inactive”.
To `CCOc1ccc(Nc2nc(-c3c(C)nc4ccccn34)cs2)cc1` belongs 3.12 µM (active).
Regarding `C[C@]12C[C@H](O)[C@H]3[C@@H](CCC4=CC(=O)CC[C@@]43C)[C@@H]1CC[C@@H]2C(=O)CO`, the Potency result was “inactive”.
For the compound `COc1ccc(C2=Nn3c(nnc3-c3ccccc3Cl)SC2)cc1OC1CCCC1`, the Potency entry was “inactive”.
For `Cc1cc(C)c2c(N)c(C(=O)NCc3ccc(Cl)cc3)sc2n1` the value was “inactive”.

Source of the values: PubChem BioAssay AID1645875 (National Center for Advancing Translational Sciences (NCATS), 2021).
